Compound activity from PubChem.
MITF primary: MITF inhibitors, primary screen, biochemical, AlphaScreen, human. AlphaScreen MITF homodimerization, bead proximity signal. 650,000 tested, 0.91% active. inhibition, % at 2.6 µM. Microphthalmia-associated transcription factor (Homo sapiens), O75030. AID 1259374, 2018; in the data active means inhibition above about 50%;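 further: 0% = vehicle wells with protein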
Target sequence (O75030 whole entry, looked up): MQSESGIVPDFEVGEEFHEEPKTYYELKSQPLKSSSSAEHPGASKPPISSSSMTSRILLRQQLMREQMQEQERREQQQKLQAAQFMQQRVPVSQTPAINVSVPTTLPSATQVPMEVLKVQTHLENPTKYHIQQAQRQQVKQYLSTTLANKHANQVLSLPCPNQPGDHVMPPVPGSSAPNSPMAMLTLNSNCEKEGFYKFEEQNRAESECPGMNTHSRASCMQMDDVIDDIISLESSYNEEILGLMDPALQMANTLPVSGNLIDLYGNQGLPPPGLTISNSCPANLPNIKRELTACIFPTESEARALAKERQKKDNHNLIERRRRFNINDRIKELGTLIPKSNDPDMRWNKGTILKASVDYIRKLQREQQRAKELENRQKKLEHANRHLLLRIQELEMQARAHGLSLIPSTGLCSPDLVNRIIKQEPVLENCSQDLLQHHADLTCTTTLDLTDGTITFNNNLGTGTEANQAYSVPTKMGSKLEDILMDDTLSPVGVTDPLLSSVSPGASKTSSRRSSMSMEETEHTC
FBW7 activator: FBW7 E3 ligase activators, primary screen, biochemical, AlphaScreen, human; normalized activity (activation), % at 26.1 µM; 650,000 tested, 0.13% active; AlphaScreen FBW7–phospho-cyclin E peptide binding, activator screen; F-box/WD repeat-containing protein 7 (Homo sapiens), Q969H0; in the data active means normalized activity above about 1.9%;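 further: purified mutant Fbw7 with reduced substrate affinity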
GPR151 ag: activators of human GPR151, primary screen, cell-based, PathHunter beta-arrestin, luminescence. activation, % at 11.2 µM. PathHunter beta-arrestin GPR151 cells. 650,000 tested, 1% active; in the data active means activation above about 4.9%;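 further: 0% = median of compound wells and 100% = cells with positive control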
TEAD-YAP block: TEAD-YAP interaction inhibition, primary screen, TEAD-YAP interaction inhibitor project, luminescence, HEK-TIYL cells | TEAD-Gal4/YAP UAS-luciferase luminescence | inhibition, % at 9.12 µM | 640,000 tested, 1.4% active; in the data active means inhibition above about 32%;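 further: 0% = median of test compound wells and 100% = reference inhibitor wells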
MITF inh conf: MITF inhibitors, retest of hits, confirmation, biochemical, AlphaScreen, triplicate; shares compounds with MITF primary; AlphaScreen MITF homodimerization, biotin/His-MITF beads; inhibition, % at 2.6 µM; 4,700 tested, 16% active; AID 1259372, 2018;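 active means inhibition above a cutoff derived from the DMSO control wells, cut at about 28% in these data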;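 further: 0% = MITF dimer wells with DMSO only; inhibitors lower the bead chemiluminescence by keeping MITF from dimerizing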
AlphaScreen DR: AlphaScreen optical interference compounds, dose response, counter-screen, biochemical, HTS. 480 tested, 6% active. shares compounds with MITF primary. IC50, µM. AlphaScreen optical interference counterscreen, cell-free; call rule not given here
AlphaScreen intf2: AlphaScreen optical interference compounds, counter-screen for MITF inhibitor project, biochemical, triplicate; shares compounds with MITF primary; LysRS AlphaScreen counterscreen, signal interference; inhibition, % at 2.6 µM; 4,700 tested, 7.6% active;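 active means inhibition above a cutoff derived from the DMSO control wells, cut at about 30% in these data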
Starred values were filed as active, the others as inactive; . = no result given; ! = a repeat was not active. Only some compounds are listed: those with a hit (about 3.4% of all), similar ones and a draw of the others.

SMILES	MITF primary	FBW7 activator	GPR151 ag	TEAD-YAP block	MITF inh conf	AlphaScreen intf2	others
CN(Cc1cccnc1)C(=O)CCc1nnc(CCCCc2ccccc2)o1	-8	0	0	1	.	.
Cc1ccc(OCc2nnc(NC(=O)c3ncoc3-c3ccc(C)cc3)s2)cc1	7	0	1	3	.	.
O=C(NCC1CCCN1S(=O)(=O)c1ccccc1)c1cccc(F)c1 (configuration not stated)	14	0	-1	-5	.	.
NC(=O)COc1ccc2c(C(F)(F)F)cc(=O)oc2c1	54*	0	-1	12	-23	15
O=C(c1ccc(Cn2ccnc2)cc1)N1CCN(Cc2nc3ccccc3[nH]2)CC1	87*	0	-1	-3	4	14
COc1ccc(Nc2cc(C)nc3ccc(OC)cc23)cc1	-1	0	-1	10	.	.
COc1ccc(CN2CCN(Cc3ccc(OC)c(Br)c3)CC2)cc1	62*	0	0	10	14	-3
CCOC1(OCC)N=C(N)C2(C#N)C(c3cccc(C)c3)C12C#N (configuration not stated)	56*	0	0	17	-2	6
COc1ccc(C)cc1N(CC(=O)Nc1ccc(F)cc1F)S(C)(=O)=O	52*	0	0	-6	-2	13
Cn1nccc1Nc1nc(C(=O)NCc2ccccc2)cs1	5	0	-1	-3	.	.
c1ccc(CN2CCC(NCc3c[nH]c4ccccc34)CC2)cc1	62*	0	-1	-3	12	17
CS(=O)(=O)N(CC(=O)Nc1c(F)cccc1F)c1ccc(Oc2ccccc2)cc1	60*	0	0	-4	10	17
NC(=O)c1ccc(-c2cccs2)s1	59*	0	0	-6	39*	3	AlphaScreen DR=>7.3
CCOc1cc(-c2ccc(I)o2)cc(=O)c2c(C)oc(C)c12	58*	0	-1	-2	37*	-2
N/C(=N\OC(=O)c1ccccc1Cl)c1ncon1	5	0	0	20	.	.
CN(Cc1ccccc1)C(=O)CN(C)S(=O)(=O)c1cc(Br)cnc1N	7	0	0	8	.	.
COc1ccc(CC(=O)NCC2(CO)CC2)cc1OC	6	0	-1	2	.	.
Clc1ccccc1CN1CCN(Cc2cccnc2)CC1	83*	0	-1	-3	10	12
COc1cccc(C(=O)NNC(=O)C(=O)NCCO)c1	61*	1	1	5	-6	3
Fc1ccccc1/C=N/Nc1cccc2cccnc12	6	0	-3	-11	.	.
Fc1cccc(-c2nn3c(C4COc5ccccc5O4)nnc3s2)c1 (configuration not stated)	-6	0	0	3	.	.
COc1ccc(/C=C/C(=O)Nc2ccc(OC(C)C)cc2)cc1	-1	0	2	-23	.	.
CC(C)C(NC(=O)c1ccoc1)c1nnc2n1CCN(Cc1cc3ccccc3[nH]1)CC2 (configuration not stated)	69*	0	0	0	0	-1
O=C(NC1CCCC1)C1c2ccccc2Oc2ccccc21	76*	0	0	-2	-2	-6
O=C(NNC(=S)NCc1ccco1)c1ccccn1	117*	-2	-2	10	46*	67*
SMILES	MITF primary	FBW7 activator	GPR151 ag	TEAD-YAP block	MITF inh conf	AlphaScreen intf2	others
COc1ccccc1/C=N/NC(=O)c1cc(Br)ccc1O	4	0	-1	-10	.	.
c1ccn2cc(CN3CCCCC3)nc2c1	82*	0	0	4	-13	0
CCOC(=O)N1CCN(c2c(NCCN3CCCCCC3)c(=O)c2=O)CC1	-2	0	2	-9	.	.
COc1ccc(-n2nc(C(=O)NCC(=O)Nc3ccccc3OC)c3ccccc3c2=O)cc1	8	0	-1	3	.	.
COc1cc2c(cc1/C=C1\SC(=Nc3cccc(C(=O)O)c3)N(C)C1=O)OCO2	4	1	-1	2	.	.
CCOC(=O)c1c(NC(=O)c2cc(-c3cccs3)on2)sc(C(C)=O)c1C	-9	0	0	-1	.	.
CCCN(CCO)Cc1c(F)cccc1Cl	56*	0	1	-2	-7	-9
O=[N+]([O-])c1ccc(CN2CCN(c3ncccn3)CC2)o1	58*	0	0	9	5	1
O=C(c1cccc(Cl)c1)N1CCN(Cc2ccccc2Cl)CC1	58*	0	2	-9	8	12
COc1cccc(Nc2nc(-c3ccc(I)cc3)cs2)c1	-1	0	3	-3	.	.
CC1CC(C)CN(C(=O)C(C)N(C)CC(=O)Nc2ccc(Cl)cc2)C1 (configuration not stated)	51*	0	0	7	8	10
CSCC[C@H](NC(C)=O)C(=O)N1CCC(CO)(Cc2ccc(Cl)cc2)CC1	1	0	0	2	.	.
O=C(NCc1ccccn1)C1CCN(S(=O)(=O)N2CCC3(CC2)OCCO3)CC1	52*	0	1	1	17	14
Cc1ccc(C(C)C)cc1OCCn1cncn1	66*	0	1	-8	10	17
OCC1CCN(C2CCCN(Cc3ccc4nsnc4c3)C2)CC1 (configuration not stated)	-2	0	2	4	.	.
